From PubChem
This is a sample that favours compounds with a hit; in the whole collection about 9.3% have one here.
M1 ag: activates the M1 muscarinic receptor; CHO-M1 cells, Fluo-4 calcium fluorescence, agonist mode; active compounds read high; B-score at 10 µM; 64,000 compounds, 3% hits; AID 626;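 active = fluorescence rise, raw or as B-score row- and column-corrected plate score, outside the 99.7% band of its plate's samples, either direction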
A340 absorber: compounds absorbing at 340 nm; compound absorbance at 340 nm, fold over control; 65,000 tested, under 10 active; fold change at 10 µM;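 active = at 10 µM dose, initial 340 nm absorbance at least 2 fold that of control wells; inactive = change under 2 fold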;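 also: initial absorbance extrapolated from kinetic A340 decline of NADH oxidation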
Htt clearance: mutant huntingtin protein clearance; HeLa Exon1htt(103Q)mCFP, aggregate imaging; zero = plate's median compound well; inhibition, % at 1.5 µM; 47,000 compounds, 0.42% hits; AID 853;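 active = inhibition of aggregate fluorescence above about 70%, also judged a hit by eye on the cell image, limit read from the data, passing the limit was not always enough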;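 also: cells exposed to compound for three days before fixation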
M1 antagonist: blocks the rat M1 muscarinic receptor response to acetylcholine | P08482 | CHO-M1 cells, Fluo-4 calcium, ACh EC80 antagonist mode; active compounds read low | B-score at 10 µM | 64,000 compounds, 3.4% hits | AID 628;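 active = calcium fluorescence response, raw or row-and-column corrected B-score, differing from the plate sample mean either way at a set confidence level, mostly lower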
Target sequence (P08482 whole entry, looked up): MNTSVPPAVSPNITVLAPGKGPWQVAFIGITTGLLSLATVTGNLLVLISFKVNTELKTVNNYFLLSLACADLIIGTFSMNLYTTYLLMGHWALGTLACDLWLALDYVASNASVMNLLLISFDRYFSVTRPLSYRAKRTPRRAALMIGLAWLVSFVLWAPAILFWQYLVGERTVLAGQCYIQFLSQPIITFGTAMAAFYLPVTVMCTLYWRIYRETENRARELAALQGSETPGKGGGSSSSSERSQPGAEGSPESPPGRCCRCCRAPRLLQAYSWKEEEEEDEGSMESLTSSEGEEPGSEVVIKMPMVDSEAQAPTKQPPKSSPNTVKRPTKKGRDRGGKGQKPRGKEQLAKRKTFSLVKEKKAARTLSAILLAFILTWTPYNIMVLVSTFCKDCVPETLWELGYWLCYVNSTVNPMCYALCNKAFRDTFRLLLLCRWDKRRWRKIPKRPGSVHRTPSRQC
NADH enzymes: blocks coupling enzymes of NAD/NADH assays; coupled PK/LDH NADH assays, four targets; IC50, µM (series often up to 10 µM), inactives show top-dose inhibition; 65,000 compounds, 0.02% hits; AID 774;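 active = single-dose screening hits from any of four coupled enzyme assays that gave an IC50 when retested across doses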;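 also: the DPM-DC format reads NADH fluorescence rather than 340 nm absorbance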
Fluor 339 460: intrinsic fluorescence of library compounds, ex339/em460 – biochemical, MLSMR library, data from DPM-DC assay, artefact control, profiling panel; compound autofluorescence, ex339/em460 nm, NADH buffer; active compounds read high; 1 = no-compound wells, NADH background; fluorescence fold increase at 10 µM; 65,000 compounds, 5.5% hits;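 active = at 10 µM, mean starting fluorescence two-fold or more over control wells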;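 also: signal is the first read of a kinetic run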
M1 antag conf: confirmation of rat M1 muscarinic receptor antagonists | calcium response (max-min fluorescence) at 10 µM | CHO-M1 cells, Fluo-4 calcium, ACh EC80 antagonism; active compounds read low | 1,700 compounds, 43% hits | shares compounds with M1 antagonist;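 active = calcium response below the same-plate mean of wells given acetylcholine alone at its 80%-effect dose, minus 3 SD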;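 also: raw fluorescence intensity difference in arbitrary instrument units and not normalized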
mGluR4 antag: mGluR4 (human) activity, M1 antagonist secondary assay. 1,700 compounds, 0.9% hits. CHO-mGluR4 calcium flux, Fluo-4 fluorescence, glutamate EC80; active compounds read low. shares compounds with M1 antagonist. fluorescence response (max-min) at 10 µM;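 active = fluorescence response below the plate's average for near-maximal glutamate wells, less 3 SD of those wells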;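 also: raw unnormalized fluorescence span taken in the window right after glutamate addition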
Starred values were filed as active, the others as inactive; . = no result shown.

SMILES | M1 ag | A340 absorber | Htt clearance | M1 antagonist | NADH enzymes | Fluor 339 460 | M1 antag conf | mGluR4 antag
O=S(=O)(c1ccc2c(c1)OCCO2)N1CCN(c2cccc(Cl)c2)CC1 | -0.516 | 1.04 | . | -0.164 | 1.0% | 1.04 | . | .
CN1CCN(c2ccccc2NC(=O)Cc2cn(C)c3ccccc23)CC1 | 0.206 | 1 | . | -0.744* | 5.0% | 1.06 | 522* | 230
CCCCNC(=O)OCCNC(=O)NC | -0.508 | 1 | . | -0.185 | 4.0% | 1.02 | . | .
O=C1CN(C(=O)CN2CCCC2)C(c2ccccc2)c2cc(Br)ccc2N1 (configuration not stated) | -0.252 | 0.99 | 20.7 | -2.8* | 4.0% | 1.05 | 473 | 305
CCN(CC)S(=O)(=O)c1cccc2c(N(C)C)cccc12 | 0.206 | 1.01 | 29.3 | -0.712 | 7.0% | 1.9 | . | .
CNC(=O)C1C2C=CC3(O2)C1C(=O)N(C1CC1)C3C(=O)NCc1ccc(OC)cc1 (configuration not stated) | -0.572 | 1 | -23.6 | -2.08* | 4.0% | 1.01 | 679 | 243
CCn1c(=O)c(C(C)=O)nc2ccccc21 | -0.255 | 1.05 | -53.4 | 0.433 | 5.0% | 1.23 | . | .
CCCOc1ccc2oc(=O)c3c(c2c1)CCCN3C(=O)CN1CCCC(C(=O)OCC)C1 (configuration not stated) | 0.645 | 1.06 | . | -4.88* | 15.0% | 1.83 | 440* | 255
CC(C)(C)N=C1NC(=NC(C)(C)C)c2ccccc21 | -0.308 | 1.02 | . | -6.18* | 2.0% | 1.24 | 417 | 233
Cn1cnnc1SCC(=O)Nc1sc2c(c1C(N)=O)CCC2 | -0.131 | 1.06 | . | -0.0742 | 4.0% | 1.07 | . | .
c1ccc(CN2CCN(CCN3CCn4c3nc3ccccc34)CC2)cc1 | 0.133 | 1.01 | . | -2.05* | 4.0% | 1.12 | 566* | 252
CCCn1c(=O)c(C(=O)Nc2nnc(CC)s2)c(O)c2ccccc21 | -0.468 | 0.99 | . | -0.0486 | 3.0% | 1.19 | . | .
CCn1cc(C(C)NC(=O)COc2ccc(Cl)cc2C)c(C)n1 (configuration not stated) | 0.0142 | 0.99 | . | 0.0134 | 11.0% | 1.03 | . | .
COc1ccc(-c2oc3ncn(CCN4CCOCC4)c(=N)c3c2-c2ccc(OC)cc2)cc1 | -0.171 | 1.06 | 29.8 | -11.1* | 6.0% | 1.52 | 261* | 264
COc1cc(C(=O)Nc2cccc(-c3nncn3C)c2)cc(OC)c1OC | 0.894 | 1.03 | -19.1 | 1.2 | 2.0% | 1.02 | . | .
Cc1nc2ccccc2nc1N1CCCCC1 | 0.211 | 1.01 | 23.6 | 1.07 | 3.0% | 1.17 | . | .
CCC(C)C(=O)Nc1nc(C)c(-c2csc(Nc3cc(OC)ccc3OC)n2)s1 (configuration not stated) | . | . | 24.1 | . | . | . | . | .
Cc1ccc(S(=O)(=O)N2CCN(C3CC(=O)N(Cc4ccccc4)C3=O)CC2)cc1C (configuration not stated) | -0.197 | 0.99 | -39.2 | -0.804 | 4.0% | 1.08 | . | .
CN1C(=O)C(O)(C2COC(C)(C)CC2=O)c2ccccc21 (configuration not stated) | 1.03 | 1.04 | -32.3 | -3.78* | 4.0% | 1.1 | 472* | 237
COCCn1c(=NC(=O)c2ccc3c(c2)OCO3)c(C#N)cc2c(=O)n3cccc(C)c3nc21 | 0.663 | 1.08 | -17.9 | -0.0174 | 3.0% | 1.33 | . | .
COCCCNC(=O)C1CCN(C(=O)Nc2ccc(Cl)cc2)CC1 | -1.18 | 0.97 | -67.9 | -0.585 | 3.0% | 1 | . | .
CCCCOc1ccc(S(=O)(=O)n2c(C)nc3ccccc32)cc1 | -1.03 | 0.98 | . | -3.5* | 1.0% | 1.08 | 584 | 242
Cc1cc2ccccc2c(=O)n1CC(=O)NCC(=O)N1CCCC1 | 0.455 | 1.06 | . | -1.39 | 4.0% | 1.88 | . | .
CCCc1cc(Nc2c(C)n(C)n(-c3ccccc3)c2=O)n2c(nc3ccccc32)c1C#N | 0.29 | 1.04 | . | -2.43* | 3.0% | 1.21 | 482 | 237
O=C(CN1CCOc2ccccc21)N1CCN(c2cccc(Cl)c2)CC1 | -0.342 | 1.05 | . | -0.0768 | 4.0% | 1.13 | . | .
SMILES | M1 ag | A340 absorber | Htt clearance | M1 antagonist | NADH enzymes | Fluor 339 460 | M1 antag conf | mGluR4 antag
CC(C)NC(=O)c1cc(=O)n(C)c(=O)n1C | . | 1.03 | 33.1 | . | 2.0% | 1.1 | . | .
CN(C)C(CNC(=O)c1cccc(S(=O)(=O)N2CC3(C)CC2CC(C)(C)C3)c1)c1ccco1 (configuration not stated) | 0.0504 | 1.02 | . | -3.29* | 4.0% | 1.13 | 517* | 159
COC(=O)c1ccccc1NC(=O)CN1CCC(n2nnc3cc(F)ccc32)CC1 | 0.0976 | 1.01 | 24.3 | -4.62* | 2.0% | 1.05 | 594 | 232
CCC(C)NC(=O)c1ccccc1NC(=O)CN1C(=O)c2ccccc2S1(=O)=O (configuration not stated) | -0.694 | 1.02 | . | -0.345 | 2.0% | 1.07 | . | .
O=C(C1CCC(CNc2c(N3CCCCC3)c(=O)c2=O)CC1)N1CCN(c2ccccn2)CC1 (configuration not stated) | 0.061 | 1.06 | . | -0.123 | 7.0% | 1.09 | . | .
CCOc1ccc(N2C(=O)c3cccnc3C2Nc2ccc(C)cc2)cc1 (configuration not stated) | -0.126 | 1.07 | -27.8 | -1.78 | 6.0% | 1.07 | . | .
CCOC(=O)c1ccc(N2C(=O)C3C(C2=O)C(C(=O)c2ccc(Cl)cc2)N2CCCC32)cc1 (configuration not stated) | 0.335 | 1.04 | -181.1 | -1.67* | 3.0% | 1.11 | 514 | 218
O=C(CN1CCCC1)N1CCCc2c1c(=O)oc1ccc(OCc3ccccc3)cc21 | -0.236 | 1.06 | -4.5 | -2.46* | 12.0% | 2.99* | 384* | 191
CCN(CC)CCCN1C(=O)c2oc3ccccc3c(=O)c2C1c1cc(OC)ccc1OC (configuration not stated) | -0.918 | 1.06 | -50.9 | -1.89* | 15.0% | 1.88 | 644 | 270
Cc1nn(CC(N)=O)c(=O)c2ccccc12 | 0.106 | 1.01 | -24.7 | -0.361 | 3.0% | 1.08 | . | .
CCCSc1nc(N)c2c3c(sc2n1)CN(C)CC3 | 0.63 | 1.1 | . | -3.85* | 5.0% | 1.77 | 485* | 213
CCCOC(=O)CSC1=C(C#N)C(c2ccccc2OC)C(C#N)C(=O)N1 (configuration not stated) | -0.113 | 1.04 | . | 0.199 | 3.0% | 1.09 | . | .
CCC(C)N(CCNC(=O)CC1Oc2ccccc2NC1=O)C1CCCCC1 (configuration not stated) | -0.0933 | 1.04 | 54.0 | -10.6* | 2.0% | 1.12 | 61.2* | 229
COC(=O)c1ccccc1NC(=O)CN1CCC(NC(=O)c2ccc(C)cc2)CC1 | -1.13 | 0.99 | -4.9 | 0.662 | 2.0% | 1.16 | . | .
CCOC(=O)Cc1csc(NC(=O)CCN2C(=O)c3ccccc3C2=O)n1 | -0.0802 | 1.07 | 22.4 | 0.0529 | 1.0% | 1.09 | . | .
CCCN(CCC)CCCNC(=O)c1ccc2c(c1)N(CC)C(=O)c1ccccc1S2=O (configuration not stated) | -0.402 | 1.01 | 34.6 | -4.18* | 3.0% | 0.98 | 328* | 202
CN(C)CCSc1nc(N)c2c3c(sc2n1)CN(C)CC3 | -0.373 | 1.05 | . | -6.2* | 11.0% | 1.17 | 545* | 195
Cn1c(=O)c2c3c(sc2n2c(SCC(=O)c4ccc(Cl)cc4)nnc12)COC(C)(C)C3 | 0.0282 | 0.97 | . | -0.237 | 2.0% | 1.03 | . | .
Cc1ccc(-c2nnc(N3CCCCC3)c3ccccc23)cc1S(=O)(=O)N(C)C | . | . | -50.2 | . | . | . | . | .
COc1cccc(C(=O)Nc2cccc(-c3nnc(-c4ccccc4)o3)c2)c1 | -0.0421 | 1.06 | . | -0.83 | 0.0% | 1.1 | . | .
